Test results reported in PubChem BioAssay (Tox21).
Inconclusive results are not listed. Unmarked numbers belong to inactive results. Calls come from the whole dose curve. Square brackets hold non-standard residues; d marks the D form. Peptide text beside a SMILES is read from it. pGlu = O=C1CC[C@@H](C(=O)O)N1

Test: cAMP Responsive Elements (CRE) small molecule agonists, cell-based qHTS assay (AID 1963590)
Settings: CRE-bla HEK293T, beta-lactamase FRET ratio, 3 h; series mostly up to 92.4 µM; activation: at the top concentration
Source text: U.S. Tox21 Program National Center for Advancing Translational Sciences [NCATS] Division of Preclinical Innovation [DPI] U.S. Environmental Protection Agency [EPA] National Institutes of Environmental Health Sciences [NIEHS] National Toxicology Program [NTP] U.S. Food and Drug Administration [FDA] Tox21 Assay Overview: CREB (cyclic-AMP Responsive Element Binding Protein) is a cellular transcription factor. It binds to certain DNA sequences called cAMP Responsive Elements (CRE) and regulates the transcription of the genes. […] This cell line can be used to find agonists/antagonists of the cyclic AMP signaling pathway. The activation of the report gene under culture conditions can be detected by fluorescence intensity. This cell line has been used to screen the Tox21 10K compound library to identify agonists that induce oxidative stress.
Tox21 Assay Protocol Summary: CRE-bla Hek 293T cells were suspended in assay medium (DMEM containing 10% dialyzed FBS, 0.1 mM NEAA, 1 mM sodium pyruvate and 25 mM HEPES) and dispensed at 2,000 cells/5 uL /well into 1536-well black wall/clear bottom plates using a Multidrop Combi (ThermoFisher Scientific, Waltham, MA) dispenser. After the assay plates were incubated at 37 C/5% CO2 for 18 hrs, 23 nL of compounds dissolved in DMSO, positive controls or DMSO only was transferred to the assay plate by a pintool workstation (Kalypsys, San Diego, CA). After the plates were incubated at 37 C/5% CO2 for 3 hrs, 1 uL of LiveBLAzer B/G FRET substrate (Invitrogen, Carlsbad, CA) was added to each well using Bioraptr Flying Reagent Dispenser (FRD, Aurora Discovery, San Diego, CA). The plates were incubated at room temperature for 2 h.
% is set by controls: 0 for no effect and ±100 for the full control effect.

Compound | activation
Nc1ccc(Oc2ccc(N)c(N)c2)cc1 | 0.314%
O=C(Cl)c1cc(C(=O)Cl)cc(C(=O)Cl)c1 | 0.424%
COC(C)(C)CC(C)=O | -0.104%
CN(C)[C@@H](CCOc1cccc2ccccc12)c1ccccc1 | -0.322% [at 42.5 µM]
N=C(N)S(=O)O | -1.17%
CCNC(=O)[C@@H]1CCCN1C(=O)[C@H](CCCN=C(N)N)NC(=O)[C@H](CC(C)C)NC(=O)CNC(=O)[C@H](Cc1ccc(O)cc1)NC(=O)[C@H](CO)NC(=O)[C@H](Cc1c[nH]c2ccccc12)NC(=O)[C@H](Cc1cnc[nH]1)NC(=O)[C@@H]1CCC(=O)N1 ([pGlu]HWSYGLRP-NHEt) | 0.321% [at 42.5 µM]
COc1c2occc2c(OC)c2c(=O)cc(C)oc12 | -0.535% [at 42.5 µM]
CCc1cc(Cc2cc(CC)c(N)c(CC)c2)cc(CC)c1N | 17.7%
CCOC(=O)OCC | -0.0545%
OC12N=C(c3ccccc3)SC1Cc1cc(Cl)ccc12 (stereo not given) | 10.5%
COC=O | -0.656% [at 8.39 µM]
Clc1ccc(C(Cn2ccnc2)OCc2ccc(Sc3ccccc3)cc2)c(Cl)c1 (stereo not given) | 0.58% [at 42.5 µM]
O=Cc1ccccc1S(=O)(=O)O | -1.85%
Cc1[nH]c(C)c(Cl)c(=O)c1Cl | -0.819% [at 19 µM]
CCCC(=O)OCC | -2.61%
CCOC(=O)CC(=O)c1ccccc1 | -0.427%
O=C(O)O | 2.15% [at 8.39 µM]
CCCc1ccc(OCC(=O)N2CCN(C(=O)COc3ccc(CCC)cc3OC)CC2)c(OC)c1 | 0.542% [at 42.5 µM]
C=C(C)C(=O)OCCOC1CC2CC1C1C=CCC21 (stereo not given) | 0.487%
COC(=O)CC(C)=O | -0.422%

Compound | activation
CCc1cccc2c(CCO)c[nH]c12 | -0.236% [at 42.5 µM]
c1ccc(-c2ccccn2)nc1 | -0.0036%
COC(=O)c1cc(Cl)cc(Cl)c1 | 0.158%
Brc1c2ccccc2c(Br)c2ccccc12 | 1.87% [at 8.39 µM]
COC(=O)CCCCCCCC(=O)OC | -3.04%
CC(=O)OC1C2(C)CCC(C2)C1(C)C (stereo not given) | 1.07%
CCOC(=O)C(F)(F)F | 0.819%
COC(=O)c1cc(Cl)ccc1[N+](=O)[O-] | 0.138%
NCCCCCCNCCCCCCN | 1.77%
C/C=C/C=C/C=O | 1.51%
CCCCCCCCCCCCCBr | 0.112%
CN(C)CCCN(C)C | -0.0363% [at 8.39 µM]
COC(=O)/C=C(\C)CCC=C(C)C | -1.37%
COc1cc2c(cc1OC)[C@@H]1CC(=O)[C@@H](CC(C)C)CN1CC2 | 6.83% [at 42.5 µM]
CCOc1ccc(NS(=O)(=O)c2ccc(N)cc2)nn1 | -0.404% [at 42.5 µM]
O=C(/C=C/c1ccc(O)c(O)c1)O[C@@H](C(=O)O)[C@@H](OC(=O)/C=C/c1ccc(O)c(O)c1)C(=O)O | 0.0273%
CCCCN1C(=O)c2ccccc2C1=O | -0.16%
CCC[Si](OC)(OC)OC | 0.102%
O=CO | 0.47% [at 8.39 µM]
CC(C)(C)c1cc(CCC(=O)OCC(COC(=O)CCc2cc(C(C)(C)C)c(O)c(C(C)(C)C)c2)(COC(=O)CCc2cc(C(C)(C)C)c(O)c(C(C)(C)C)c2)COC(=O)CCc2cc(C(C)(C)C)c(O)c(C(C)(C)C)c2)cc(C(C)(C)C)c1O | 1.09% [at 42.5 µM]
